Each structure is given as a SMILES string. The full ranking holds about 110,000 compounds; the median of “z-score” is about -0.1, and the highest 2% start at about 2. The sample holds the highest values, similar compounds and a random draw of the others, so the mix is not that of the screen. Active and inactive are the calls of the source.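 Rule for the calls: active = z-score in the third read window above 3 or below -3; inactive = the rest.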

Sequence of Metabotropic glutamate receptor 8 (Rattus norvegicus) (P70579 whole entry, looked up): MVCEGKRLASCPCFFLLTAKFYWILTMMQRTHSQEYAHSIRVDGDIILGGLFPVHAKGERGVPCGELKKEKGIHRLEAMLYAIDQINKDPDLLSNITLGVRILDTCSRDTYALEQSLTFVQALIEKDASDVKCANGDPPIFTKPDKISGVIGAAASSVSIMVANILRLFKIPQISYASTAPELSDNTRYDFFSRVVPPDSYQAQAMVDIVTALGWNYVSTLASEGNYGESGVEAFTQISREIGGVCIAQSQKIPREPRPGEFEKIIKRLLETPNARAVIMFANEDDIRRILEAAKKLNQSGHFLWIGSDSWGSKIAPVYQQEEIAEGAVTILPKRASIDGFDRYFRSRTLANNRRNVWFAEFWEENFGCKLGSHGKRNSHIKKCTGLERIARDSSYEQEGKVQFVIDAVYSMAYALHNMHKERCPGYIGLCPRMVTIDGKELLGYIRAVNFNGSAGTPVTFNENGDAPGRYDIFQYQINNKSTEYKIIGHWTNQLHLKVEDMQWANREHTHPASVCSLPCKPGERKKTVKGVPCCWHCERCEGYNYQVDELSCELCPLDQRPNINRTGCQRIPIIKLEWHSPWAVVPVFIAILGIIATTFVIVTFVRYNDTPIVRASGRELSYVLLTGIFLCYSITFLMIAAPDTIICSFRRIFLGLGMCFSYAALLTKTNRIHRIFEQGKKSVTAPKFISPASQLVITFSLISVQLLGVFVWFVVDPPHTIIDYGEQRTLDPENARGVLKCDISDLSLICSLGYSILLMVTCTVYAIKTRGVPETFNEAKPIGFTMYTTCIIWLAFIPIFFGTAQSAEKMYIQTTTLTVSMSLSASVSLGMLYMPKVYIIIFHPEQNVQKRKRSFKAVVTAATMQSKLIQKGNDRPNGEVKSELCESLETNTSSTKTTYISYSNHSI

The assay has as its target Metabotropic glutamate receptor 8 (Rattus norvegicus) (UniProt P70579). Kind of assay: mGluR8 Gi/Go-coupled signaling modulation – cell-based, rat, thallium flux, HTS, primary screen (AID 488969). The following applies: HEK293 rat mGluR8, GIRK (G protein-gated inwardly rectifying potassium channel) thallium flux, FluoZin2; at 10 µM; stronger effect = higher value; submaximal glutamate (EC20) added with thallium.
Molecule `CC(=O)N(c1nc(CCl)cs1)c1c(C)cc(C)cc1C` yielded a z-score of 1.43. In turn, `CCCn1c(=N)n(CCOCCOCCn2c(=N)n(CCC)c3ccccc32)c2ccccc21` came in with a z-score of 0.012. Molecule `O=C(NCCc1ccccc1F)/C(=C/c1cccnc1)NC(=O)c1ccccc1` registered a z-score of 0.0991.

Consider `O=C1CC(c2ccccc2)CC(O)=C1C=NCc1ccccc1` (stereo unspecified), for which the z-score was -0.229. In turn, `COC(=O)c1cc(NC(=O)c2cc(C)oc2C)cc(C(=O)OC)c1` came in with a z-score of 0.433.

In turn, `CN(C)c1nc(-c2ccccc2)nnc1C(F)(F)F` returned a z-score of -0.148. The figure for `COc1ccc(-c2nc3c(c4nnc(SC(C)C(=O)Nc5ccccc5)n24)COC(C)(C)C3)cc1` (stereo unspecified) is -0.351.

In turn, `Cc1ccc(C(=O)NC(=S)Nc2ccc(S(=O)(=O)N(C)c3ccccc3)cc2)cc1` had a z-score of 0.95. The molecule `CCN(CC)C(=O)CSc1nc2ncccc2[nH]1` gave a z-score of 1.1.

Turning to `Cc1[nH]n(-c2ccc(Cl)cc2)c(=O)c1/C=N/c1nnc(-c2ccccc2)s1`, the z-score was 8.81 (active). In turn, `CC(NC(=O)COC(=O)/C=C/c1ccc([N+](=O)[O-])cc1)c1ccccc1` (stereo unspecified) registered a z-score of -0.366.

The molecule `N#Cc1c(NC(=O)CSc2nc(-c3ccccc3)cc(C(F)(F)F)n2)sc2c1CCC2` registered a z-score of 0.0217. In turn, `CN(C)c1cccc(NC2=CC(=[N+]3CCOCC3)CC(C)(C)C2)c1` showed a z-score of 0.942. With `CCC(c1nnnn1C(C)(C)C)N1CCN(C2CCCC2)CC1` (stereo unspecified) the figure was 0.224.

`O=C(CCSc1ccccc1)Nc1nccs1` returned a z-score of 0.115. As to `CN1C(=O)c2oc3ccccc3c(=O)c2C1c1ccccn1` (stereo unspecified), the z-score was 8.59 (active). In the case of `CC(C)CC(=O)NC(=S)Nc1nc(-c2ccccc2)cs1`, the z-score was 0.855. As to `COC(=O)CN(c1nc(C)cc(OC)n1)S(=O)(=O)c1ccccc1`, the z-score is -0.5. For the molecule `CC1CCc2sc(C(=O)N/N=C/C3CCCCC3)cc2C1` (stereo unspecified), the z-score was -0.764. As to `S=c1nc(C2CC2)[nH]c2ccccc12`, the z-score was 9.36 (active).

`O=C(Cn1nnc(-c2ccccc2NC(=O)c2ccccc2)n1)Nc1ccc2c(c1)OCCO2` had a z-score of 0.418. Molecule `O=C(Nc1ncc2c(n1)-c1ccccc1CC2)c1cccc(Cl)c1` displayed a z-score of -0.891. The figure for `O=c1oc2cc(OCc3ccc(F)cc3F)ccc2cc1-c1ccc2ccccc2n1` is -0.209; for `O=C1CCSc2ccc(Cl)cc2N1Cc1ccccc1` it is -0.321.

`CC(C)Oc1cccc(C(=O)NC(=S)Nc2cccc(C(F)(F)F)c2)c1` displayed a z-score of 0.755. The figure for `CCOC(=O)C1=C(C)NC(C)=C(C(=O)OCC)C1c1ccc(Br)o1` is -0.356. With `CCc1ccc(N/C(SC)=C(/C#N)C(N)=O)cc1` the figure was 0.119. The figure for `CNC(=S)Nc1cc(Cl)ccc1Oc1ccccc1` is 0.287; for `Cc1ccc(Cl)cc1NC(=O)CSC(N)=O` it is 0.476. In turn, `Cc1ccc(OCCN2CCN(CC(O)Cn3c4ccccc4c4ccccc43)CC2)cc1` (stereo unspecified) returned a z-score of 0.113. The figure for `O=C(NC(=S)Nc1ccccc1N1CCCCC1)c1ccc(-c2cccc([N+](=O)[O-])c2)o1` is 0.681; for `Cc1ccc(S(=O)(=O)N2CCN(C(=O)CN3C(=O)NC4(CCOc5ccccc54)C3=O)CC2)cc1` (stereo unspecified) it is 0.106; for `O=C(COC(=O)CCc1nc2ccccc2s1)Nc1ncc(Cl)cc1Cl` it is -0.33. `Cc1cc(C)c2[nH]c(=O)c(=O)[nH]c2c1` registered a z-score of -0.178. The figure for `Cc1cc(N2CCOCC2)nc(NCc2ccccc2)n1` is -0.0745; for `Cc1ccc2nc(SCC(=O)N3CCOCC3)[nH]c2c1` it is 0.844; for `Cc1cccc(NC(=O)COC(=O)c2ccc3c(=O)n4c(nc3c2)CCC4)c1` it is 2.19. The figure for `Cc1ccc(Cl)cc1NC(=S)NCc1cccn1C` is 6.81 (active). As to `Cc1ccc(C(=O)NNc2nc3ccccc3nc2C(F)(F)F)cc1`, the z-score is 5.19 (active).

Turning to `CN=C1c2cc3c(Br)c(OC)ccc3n2CCN1C`, the z-score is 0.218. The figure for `COc1ccc(-n2c(SCC(=O)Nc3ccc(C(=O)O)cc3)nnc2-c2cccs2)cc1` is 0.0972; for `COc1ccc(Sc2cc(C(F)(F)F)nc(-c3ccccn3)n2)cc1` it is -0.417.

In the case of `Cc1c(C)[n+](=O)c2c(n1[O-])CCC2`, the z-score is 14.6 (active). With `CCOc1ccc(NS(=O)(=O)c2ccc3c(c2)CCN3C(=O)C2CCC2)cc1` the figure was -0.102; with `CC1CN(c2c3c(nc4ncnn24)CCCC3)CC(C)O1` (stereo unspecified), -0.374; with `C=CCNC(=O)c1cc(Cl)ccc1Cl`, 0.018. For `O=c1[nH]c2ccccc2c(=O)n1Cc1ccccc1`, the z-score is 0.345. With `COc1ccc(N2CCN(Cc3nc4ccsc4c(=O)[nH]3)CC2)cc1` the figure was -0.255. With `O=C(CN=C1NC(=O)C(c2ccccc2)(c2ccccc2)N1)NCc1ccc(F)cc1` the figure was -0.114; with `Cc1c(C(=O)NCc2cccnc2)oc2ccc(S(=O)(=O)N3CCC4(CC3)OCCO4)cc12`, 5.95 (active); with `CC(C)(C)NC(=O)C(=O)NNC(=O)c1ccc(C(C)(C)C)cc1`, 5.3 (active). With `CCCCC(=O)Nc1ccc(C(=O)NNC(=O)CCCOc2ccc(Cl)cc2Cl)cc1` the figure was -0.184; with `Cc1cc(N2CCC(C)CC2)n2nc(C)c(-c3ccccc3)c2n1`, -0.28; with `CCC(C)(C(=O)NC1CCCCC1)N(C(=O)C1CCC(=O)N1)c1ccccc1` (stereo unspecified), 0.963. The molecule `COc1ccc(OC)c(N(CC(=O)NCc2cccnc2)S(C)(=O)=O)c1` yielded a z-score of 0.361. Turning to `CCCCCCCC1CC(CSC(=N)N)OC1=O` (stereo unspecified), the z-score was 5.96 (active). The figure for `CCCC1Cc2c(sc(NC(=S)NC(=O)c3ccccc3)c2C#N)CO1` (stereo unspecified) is 0.489. The figure for `O=C(Nc1nnc(-c2ccccc2Cl)o1)c1nc2ccccc2s1` is 1.61. The figure for `COC(=O)C1=CN(C(C)C)C=C(C(=O)OC)C1c1cc2c(cc1Br)OCO2` is -0.0368; for `CCCCOC(=O)c1ccc(NC(=O)c2cc(Cl)ccc2OC)cc1` it is -0.0115; for `OCCCN=c1cc(-c2ccccc2)oc2ccc(Cl)cc12` it is 3.32 (active). In the case of `CCCn1c(=N)n(CC(O)c2ccco2)c2ccccc21` (stereo unspecified), the z-score was 0.907. With `Cc1ccc(/C=C/C(=O)N2CCN(c3cccc(C(F)(F)F)c3)CC2)cc1` the figure was -0.0624; with `O=C(NC1CCCC1)C(c1ccccc1)N(C(=O)c1ccno1)c1ccccc1` (stereo unspecified), 0.315. Turning to `NC(=O)c1ccc(Cc2ncc(C(F)(F)F)cc2Cl)s1`, the z-score was 4.24 (active). Regarding `CCC(C)C(=O)Nc1nc(C)c(-c2csc(Nc3ccccc3OC)n2)s1` (stereo unspecified), the z-score was determined as -0.407.

The record behind these values is PubChem BioAssay AID488969 (Vanderbilt High Throughput Screening Facility, 2010).
